From PubChem BioAssay (NCATS)
Where “and” joins values, the source holds several entries; their conditions need not be identical. Identical values can stand only once. Results filed as inconclusive are left out. Where a structure was tested more than once in an assay, its records may differ in their call. Calls of active or inactive are those of the source. Calls come from the whole dose curve; as a rule, active = well fitted curve in the direction sought with a large enough effect; inconclusive = small, poorly fitted or top-dose-only effect, or another doubt; inactive = no such curve, though single readings can be large; an effect the other way counts as inactive or inconclusive.

Experiments:
[1] = molecular target: Cytochrome P450 2C9 (Homo sapiens) (UniProt P11712); assay: qHTS Assay for Inhibitors and Substrates of Cytochrome P450 2C9 (AID 883); note: nearly all actives have a fitted effect of over 60% in size; note: potency is the fitted concentration of half-maximal effect; for activity change, negative = inhibition: % is set by controls: 0 for no effect and ±100 for the full control effect
Procedure, shortened: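 Luminescent read-out of deoxyluciferin hydroxylation, normalized to 57uM sulphaphenazole (AC100). Reaction: 10nM enzyme, 100uM Luciferin-H (equal to KM), 25mM KPO4, 10 min compound preincubation, then 60 min with NADPH regeneration, both at 37C.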

[2] = molecular target: Cytochrome P450 3A4 (Homo sapiens) (UniProt P08684); assay: qHTS Assay for Inhibitors and Substrates of Cytochrome P450 3A4 (AID 884); note: series mostly up to about 57 µM; % is set by controls: 0 for no effect and ±100 for the full control effect; nearly all actives have a fitted effect of over 50% in size
Procedure, shortened: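 Luminescent readout of luciferin produced by CYP3A4 (20 nM) dealkylation of Luciferin-PPXE, 25 uM (its KM). NADPH-driven reaction ran 60 min at RT after 10 min compound preincubation; data scaled to 57 uM ketoconazole as 100% inhibition.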

[3] = molecular target: Cytochrome P450 2D6 (Homo sapiens) (UniProt P10635); assay: qHTS Assay for Inhibitors and Substrates of Cytochrome P450 2D6 (AID 891);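 note: luciferin methyl ether substrate demethylated by CYP2D6 with NADPH regeneration; % is set by controls: 0 for no effect and ±100 for the full control effect; nearly all actives have a fitted effect of over 60% in size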
Procedure, shortened: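 Luminescent read-out of luciferin formed by 5 nM human CYP2D6 demethylating 30 uM Luciferin-ME EGE (Km level) over 60 min at room temperature after NADPH regeneration addition. Data normalized to full inhibition by 1.43 uM quinidine.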

[4] = molecular target: Cytochrome P450 2C19 (Homo sapiens) (UniProt P33261); assay: qHTS Assay for Inhibitors and Substrates of Cytochrome P450 2C19 (AID 899); note: nearly all actives have a fitted effect of over 60% in size; note: potency is the fitted concentration of half-maximal effect
Procedure, shortened: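 Luminescence readout of luciferin formed from 10uM Luciferin-H EGE (KM level) by 5 nM CYP2C19 in 50mM KPO4. 60 min NADPH-driven reaction at 37C after 10 min compound preincubation; data scaled to 57uM ketoconazole inhibition.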

[5] = molecular target: Cytochrome P450 3A4 (Homo sapiens) (UniProt P08684); assay: qHTS Assay for Activators of Cytochrome P450 3A4 (AID 885); note: nearly all actives have a fitted effect of over 65% in size
Procedure, shortened: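 Using 20nM recombinant human CYP3A4 in potassium phosphate (200mM), substrate Luciferin-PPXE at 25uM, luminescent luciferin detection followed a 60-min RT NADPH reaction; data scaled to 57 uM ketoconazole.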

Chain of Cytochrome P450 2C19 (Homo sapiens) (P33261 whole entry, looked up): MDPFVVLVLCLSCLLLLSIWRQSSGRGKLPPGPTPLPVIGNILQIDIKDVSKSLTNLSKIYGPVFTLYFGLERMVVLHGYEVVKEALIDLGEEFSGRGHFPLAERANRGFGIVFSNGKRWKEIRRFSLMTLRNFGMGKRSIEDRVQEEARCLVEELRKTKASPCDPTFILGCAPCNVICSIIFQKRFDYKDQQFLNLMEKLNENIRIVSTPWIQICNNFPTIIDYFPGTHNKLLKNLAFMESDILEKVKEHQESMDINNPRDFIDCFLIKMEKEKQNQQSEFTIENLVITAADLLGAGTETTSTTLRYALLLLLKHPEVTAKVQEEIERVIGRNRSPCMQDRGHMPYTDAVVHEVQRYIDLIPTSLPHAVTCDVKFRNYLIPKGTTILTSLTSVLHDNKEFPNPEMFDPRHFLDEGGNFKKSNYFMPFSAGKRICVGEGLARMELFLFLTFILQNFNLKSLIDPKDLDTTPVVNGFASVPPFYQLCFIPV
Chain of Cytochrome P450 3A4 (Homo sapiens) (P08684 whole entry, looked up): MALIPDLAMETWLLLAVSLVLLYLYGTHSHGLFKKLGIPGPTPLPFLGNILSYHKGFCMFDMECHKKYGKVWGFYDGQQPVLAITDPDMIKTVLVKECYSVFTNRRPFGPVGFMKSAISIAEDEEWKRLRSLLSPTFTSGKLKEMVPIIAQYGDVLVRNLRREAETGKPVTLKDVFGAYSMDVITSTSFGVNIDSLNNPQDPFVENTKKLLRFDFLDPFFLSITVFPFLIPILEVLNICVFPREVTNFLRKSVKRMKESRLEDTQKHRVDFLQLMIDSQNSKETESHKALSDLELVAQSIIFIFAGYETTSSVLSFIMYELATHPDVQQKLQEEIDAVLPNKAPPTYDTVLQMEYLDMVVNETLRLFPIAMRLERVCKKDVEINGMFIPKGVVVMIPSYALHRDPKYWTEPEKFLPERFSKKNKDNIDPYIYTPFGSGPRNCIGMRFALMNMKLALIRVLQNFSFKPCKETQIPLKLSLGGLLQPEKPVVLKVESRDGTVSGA
Chain of Cytochrome P450 2C9 (Homo sapiens) (P11712 whole entry, looked up): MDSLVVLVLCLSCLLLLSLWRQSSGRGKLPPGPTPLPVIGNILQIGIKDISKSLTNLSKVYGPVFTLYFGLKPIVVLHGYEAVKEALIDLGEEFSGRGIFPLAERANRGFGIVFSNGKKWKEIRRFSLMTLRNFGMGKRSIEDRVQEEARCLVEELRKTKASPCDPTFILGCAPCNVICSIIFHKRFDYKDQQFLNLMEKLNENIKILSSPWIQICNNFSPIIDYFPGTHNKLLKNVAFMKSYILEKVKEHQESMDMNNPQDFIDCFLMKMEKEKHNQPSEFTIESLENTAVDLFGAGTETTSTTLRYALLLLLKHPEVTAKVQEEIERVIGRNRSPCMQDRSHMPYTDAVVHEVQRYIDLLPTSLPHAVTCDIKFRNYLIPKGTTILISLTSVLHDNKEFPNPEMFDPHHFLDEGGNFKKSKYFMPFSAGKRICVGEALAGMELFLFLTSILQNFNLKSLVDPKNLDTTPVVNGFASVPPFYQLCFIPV
Chain of Cytochrome P450 2D6 (Homo sapiens) (P10635 whole entry, looked up): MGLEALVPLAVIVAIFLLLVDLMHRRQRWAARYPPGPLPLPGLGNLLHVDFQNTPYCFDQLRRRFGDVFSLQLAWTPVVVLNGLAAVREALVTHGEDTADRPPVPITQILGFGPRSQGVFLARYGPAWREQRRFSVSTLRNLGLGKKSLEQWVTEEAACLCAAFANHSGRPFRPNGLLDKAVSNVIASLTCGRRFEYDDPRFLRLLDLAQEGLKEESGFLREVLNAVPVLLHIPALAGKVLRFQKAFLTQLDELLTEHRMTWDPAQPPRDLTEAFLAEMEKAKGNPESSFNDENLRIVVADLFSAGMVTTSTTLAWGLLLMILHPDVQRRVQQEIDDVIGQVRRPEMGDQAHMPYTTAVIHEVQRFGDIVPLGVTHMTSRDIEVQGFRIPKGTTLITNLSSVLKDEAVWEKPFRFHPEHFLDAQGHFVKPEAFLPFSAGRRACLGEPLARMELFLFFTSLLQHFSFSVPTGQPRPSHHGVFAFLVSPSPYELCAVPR

COC(=O)CC1=COC2OCC3=CC[C@@H]1C32 (stereo not given in full)
inactive: Potency [1] | activity change, negative = inhibition [2] -15.8% [at 11.4 µM] | Potency [3] | Potency [4]

CC1CCC2C(=O)N3C(CCC(C)C3c3ccc(-c4ccco4)cc3)C(=O)N2C1c1ccc(-c2ccco2)cc1 (stereo not given)
inactive: Potency [1] | activity change, negative = inhibition [2] -11.9% [at 11.4 µM] | Potency [3] | Potency [4]

CC1CCC(C(=O)O)NC1c1cccc(N2CCOCC2)c1 (stereo not given)
inactive: Potency [1] | activity change, negative = inhibition [2] -10.3% [at 11.4 µM] | Potency [3] | Potency [4]

CC(=O)Nc1ccc(C2NC(C(=O)O)CCC2C)cc1 (stereo not given)
inactive: Potency [1] | activity change, negative = inhibition [2] -21% [at 11.4 µM] | Potency [3] | Potency [4]

COC(=O)/C=C/C1c2ccccc2C(OC)C1C (stereo not given)
inactive: Potency [1] | activity change, negative = inhibition [2] -4.29% [at 11.4 µM] | Potency [3] | Potency [4]

C=CCC1(c2ccccc2)Oc2ccc(C)cc2-c2nc3cc(Cl)c(Cl)cc3nc21 (stereo not given)
inactive: Potency [1] | activity change, negative = inhibition [2] -28.2% [at 11.4 µM] | Potency [3] | Potency [4]

C(#CC1C=CC2OC(c3ccccc3)OCC2O1)c1ccccc1 (stereo not given)
inactive: Potency [1] | activity change, positive = activation [5] -40.5% [at 11.4 µM] | Potency [3] | Potency [4]

C/C=C/OC(=O)NC(c1cccc(C)c1)[C@@]1(C(=O)OCC)CCCC1=O (stereo not given in full)
active: Potency [4] 1 µM
inactive: Potency [1] | activity change, positive = activation [5] -48.2% [at 11.4 µM] | Potency [3]

CCN1C(C)=C(C(=O)OC)C(c2ccccc2)N2C(=O)[C@@]3(C(=O)OC)O[C@@]12C1C(=O)CCCC13 (stereo not given in full)
inactive: Potency [1] | activity change, positive = activation [5] -36.9% [at 11.4 µM] | Potency [3] | Potency [4]

CCOC(=O)[C@]1(C(NC(=O)OC)c2ccccc2)CCCC1=O (stereo not given in full)
active: Potency [4] 1.26 µM
inactive: Potency [1] | activity change, positive = activation [5] -34% [at 11.4 µM] | Potency [3]

COc1ccccc1/C=C/C1=CC2(C)CC1(C)C(c1ccccc1OC)CC2=O (stereo not given)
inactive: activity change, positive = activation [5] -56.9% [at 11.4 µM] | Potency [3]
active: Potency [1] 3.98 µM | Potency [4] 3.16 µM

CC(=O)OCC1OC(C#CCC2CCCCC2)C=CC1OC(C)=O (stereo not given)
inactive: Potency [1] | activity change, positive = activation [5] -56.3% [at 11.4 µM] | Potency [3] | Potency [4]

OCC1OC(C#Cc2ccccc2)C=CC1O (stereo not given)
inactive: Potency [1] | activity change, positive = activation [5] -40.9% [at 11.4 µM] and -46.3% [at 11.4 µM] and -31.2% [at 11.4 µM] | Potency [3]
inactive and 631 nM (active): Potency [4]

COC(=O)C1=C(C)N(Cc2ccccc2)C2=C3C(=O)N(c4ccccc4)C(=O)C3[C@@](O)(C(=O)OC)C(=O)N2C1c1ccccc1 (stereo not given in full)
inactive: Potency [1] | activity change, positive = activation [5] -39.6% [at 11.4 µM] and -38.9% [at 11.4 µM] | Potency [3] | Potency [4]

COC(=O)NC(c1cccc(C)c1)C(C(C)=O)C(=O)OC (stereo not given)
inactive: Potency [1] | activity change, positive = activation [5] -34.6% [at 11.4 µM] | Potency [3] | Potency [4]

C=CCC1(C)OC=Cc2nc3cc(Cl)c(Cl)cc3nc21 (stereo not given)
active: Potency [4] 3.98 µM
inactive: Potency [1] | activity change, positive = activation [5] -59.2% [at 11.4 µM] | Potency [3]

C=C(C)C(O)/C=C/c1ccccc1OC (stereo not given)
inactive: Potency [1] | activity change, positive = activation [5] -35.5% [at 11.4 µM] | Potency [3] | Potency [4]

COc1ccc(-c2nc3c(c4c2CC(C)OC4)CN(CCC(C)C)CC3)cc1 (stereo not given)
inactive: Potency [1] | activity change, positive = activation [5] -50.4% [at 11.4 µM] | Potency [3] | Potency [4]

CC1CCC2C(=O)OC(Cc3ccccc3)CN2C1c1ccc(Br)cc1 (stereo not given)
active: Potency [4] 316 nM and 3.16 µM
inactive: Potency [1] | activity change, positive = activation [5] -52.5% [at 11.4 µM] and -47.1% [at 11.4 µM] | Potency [3]

CCN1C(C)=C(C(=O)OC)C(c2ccccc2)N2C(=O)[C@](O)(C(=O)OC)C(c3ccccc3)C(C(C)=O)=C12 (stereo not given in full)
inactive: Potency [1] | activity change, positive = activation [5] -59.7% [at 11.4 µM] | Potency [3] | Potency [4]

CCN1C(C)=C(C(=O)OC)C(c2ccccc2)N2C(=O)[C@](O)(C(=O)OC)CC(C#N)=C12 (stereo not given in full)
inactive: Potency [1] | activity change, positive = activation [5] -38.3% [at 11.4 µM] | Potency [3] | Potency [4]

CCCCCCC1=Cc2cc(OC)c(OC)cc2C(CC(=O)/C=C/OC)O1 (stereo not given)
inactive: Potency [1] | activity change, positive = activation [5] -40.4% [at 11.4 µM] | Potency [3] | Potency [4]

CC(=O)OCC1OC(C#Cc2ccc(Br)cc2)C=CC1OC(C)=O (stereo not given)
inactive: Potency [1] | activity change, positive = activation [5] -46% [at 11.4 µM] | Potency [3] | Potency [4]

C=CCOC(=O)C(C(=O)CC)C(NC(=O)OC)c1ccc(F)cc1 (stereo not given)
inactive: Potency [1] | activity change, positive = activation [5] -52.3% [at 11.4 µM] | Potency [3] | Potency [4]

CCCCCCC1=Cc2cc(OC)c(OC)cc2C(C(C(C)=O)C(=O)OC)O1 (stereo not given)
active: Potency [4] 3.16 µM
inactive: Potency [1] | activity change, positive = activation [5] -57.6% [at 11.4 µM] | Potency [3]
